Experimental data reported in the supplement of paper PMC10849652.
Of roughly 7,900 targets only a part is listed; those with a hit were picked by preference. About 0.6% of all pairs of compound and target were hits.

Columns and labels:
Experiment in all cases: log2 fold change, soluble protein after heating vs DMSO (PISA); higher = thermal stabilisation; K562 cells, 10 uM, 30 min; active = over 0.2 and 3.5 SD of the protein, either way, in both replicates (recomputed)
[1] = compound: Cc1ccc(NC(=O)c2ccc(CN3CC[C@H](N(C)C)C3)c(C(F)(F)F)c2)cc1Nc1nccc(-c2cncnc2)n1 [bafetinib]
How it was run: (§1)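 Quantification of soluble protein used TMTpro 16plex LC-MS/MS, with channel sums equalised. Samples were the supernatant after 21,000xg for 90 min of pooled aliquots from K562 cells (2×10^6 cells/mL) treated with 10 μM compound for 30 min, heated for 3 min over 48°C-58°C, and extracted in PBS with 0.5% NP-40 at 4°C. Values, from duplicates, describe thermal stability against control samples on a log2 fold-change scale.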

[2] = compound: Cc1cccc(CC(=O)N2CCc3c2ccc(-c2cn(C)c4ncnc(N)c24)c3F)n1
How it was run: as §1

[3] = compound: Cc1cn(-c2cc(NC(=O)c3ccc(C)c(Nc4nccc(-c5cccnc5)n4)c3)cc(C(F)(F)F)c2)cn1 [nilotinib]
How it was run: as §1

[4] = compound: Cc1nc(Nc2n[nH]c3c2CN(C(=O)N[C@H](CN(C)C)c2ccccc2)C3(C)C)c2sccc2n1
How it was run: as §1

[5] = compound: Cc1nc(Nc2ncc(C(=O)Nc3c(C)cccc3Cl)s2)cc(N2CCN(CCO)CC2)n1 [dasatinib]
How it was run: as §1

[6] = compound: Cc1ncc(-c2ccnc(Nc3ccc(S(C)(=O)=O)cc3)n2)n1C(C)C
How it was run: as §1

[7] = compound: Cn1cc(-c2ccc3c(c2)CCN3C(=O)Cc2cccc(C(F)(F)F)c2)c2c(N)ncnc21
How it was run: as §1

[8] = compound: Cn1cc(-c2ccc3nnc(C(F)(F)c4ccc5ncccc5c4)n3n2)cn1
How it was run: as §1

[9] = compound: Cn1cncc1[C@@](N)(c1ccc(Cl)cc1)c1ccc2c(c1)c(-c1cccc(Cl)c1)cc(=O)n2C [tipifarnib]
How it was run: as §1

[10] = compound: FC(F)(F)c1ccc(/C=C/c2nc(COc3ccc(CCCCn4ccnn4)cc3)co2)cc1 [mubritinib]
How it was run: as §1

[11] = compound: NC(=O)Nc1cc(-c2cccc(F)c2)sc1C(=O)N[C@H]1CCCNC1
How it was run: as §1

[12] = compound: NC(=O)c1cnc(N[C@@H]2CCCC[C@@H]2N)nc1Nc1cccc(-n2nccn2)c1
How it was run: as §1

[13] = compound: NC1(c2ccc(-c3nc4ccn5c(=O)[nH]nc5c4cc3-c3ccccc3)cc2)CCC1
How it was run: as §1

[14] = compound: NCC(=O)Nc1ccc(-n2nc(C(F)(F)F)cc2-c2ccc3c(ccc4ccccc43)c2)cc1
How it was run: as §1

[15] = compound: Nc1ccccc1NC(=O)c1ccc(CNC(=O)OCc2cccnc2)cc1 [entinostat]
How it was run: as §1

[16] = compound: O=C(CCCCCCC(=O)Nc1ccccc1)NO [vorinostat]
How it was run: as §1

[17] = compound: O=C(CCCCCCNC(=O)c1cnc(N(c2ccccc2)c2ccccc2Cl)nc1)NO [citarinostat]
How it was run: as §1

[18] = compound: O=C(O)c1ccc2c(c1)nc(Nc1cccc(Cl)c1)c1ccncc12 [silmitasertib]
How it was run: as §1

[19] = compound: O=C1NC(=O)C(c2cnc3ccccn23)=C1c1cn2c3c(cc(F)cc13)CN(C(=O)N1CCCCC1)CC2
How it was run: as §1

[20] = compound: c1cc(OCCN2CCCCC2)cc(-c2n[nH]c3ccc(-c4nnc[nH]4)cc23)c1
How it was run: as §1

Measured: log2 fold change

AHSA1 (UniProt O95433)
inactive: [1] -0.059 | [2] 0.013 | [3] -0.052 | [4] -0.035 | [5] -0.096 | [6] -0.018 | [7] 0.065 | [8] 0.009 | [9] -0.056 | [10] 0.038 | [11] -0.002 | [12] -0.005 | [13] -0.131 | [14] -0.043 | [15] 0.022 | [16] 0.013 | [17] 0.026 | [18] 0.019 | [19] -0.009 | [20] -0.003

ALDH2 (UniProt P05091)
active: [16] 0.216
inactive: [1] 0.009 | [2] -0.02 | [3] 0.006 | [4] -0.016 | [5] -0.034 | [6] 0.019 | [7] 0.072 | [8] 0.059 | [9] -0.005 | [10] 0.07 | [11] 0.012 | [12] -0.039 | [13] -0.046 | [14] -0.016 | [15] -0.007 | [17] 0.043 | [18] -0.038 | [19] -0.001 | [20] -0.023

ABCC5 (UniProt O15440)
inactive: [1] -0.027 | [2] 0.068 | [3] -0.21 | [5] -0.035 | [6] -0.015 | [7] 0.017 | [8] 0.053 | [9] -0.009 | [10] 0.124 | [11] 0.016 | [12] 0.088 | [13] -0.038 | [14] -0.005 | [15] -0.017 | [16] 0.001 | [17] 0.114 | [18] 0.008 | [19] -0.082 | [20] 0.12
active: [4] -0.219

ATR (UniProt Q13535)
inactive: [1] -0.036 | [2] -0.028 | [3] -0.07 | [4] 0.036 | [5] -0.123 | [6] -0.054 | [7] 0.012 | [8] 0.039 | [9] -0.022 | [10] -0.013 | [11] -0.003 | [12] 0.002 | [13] 0.044 | [14] -0.089 | [15] 0.017 | [16] 0.057 | [17] 0.039 | [18] 0.035 | [19] -0.058 | [20] -0.066

ATP1A1 (UniProt P05023)
inactive: [1] 0.018 | [2] 0.102 | [3] 0.062 | [4] 0.008 | [5] 0.07 | [6] 0.005 | [7] 0.04 | [8] 0.001 | [9] -0.011 | [10] 0.023 | [11] -0.055 | [12] 0.093 | [13] 0.116 | [14] 0.07 | [15] -0.04 | [16] 0.03 | [17] -0.003 | [18] -0.062 | [19] -0.077 | [20] 0.003

AP2A2 isoform 2 (UniProt O94973)
UniProt O94973, sequence (O94973 whole entry, looked up): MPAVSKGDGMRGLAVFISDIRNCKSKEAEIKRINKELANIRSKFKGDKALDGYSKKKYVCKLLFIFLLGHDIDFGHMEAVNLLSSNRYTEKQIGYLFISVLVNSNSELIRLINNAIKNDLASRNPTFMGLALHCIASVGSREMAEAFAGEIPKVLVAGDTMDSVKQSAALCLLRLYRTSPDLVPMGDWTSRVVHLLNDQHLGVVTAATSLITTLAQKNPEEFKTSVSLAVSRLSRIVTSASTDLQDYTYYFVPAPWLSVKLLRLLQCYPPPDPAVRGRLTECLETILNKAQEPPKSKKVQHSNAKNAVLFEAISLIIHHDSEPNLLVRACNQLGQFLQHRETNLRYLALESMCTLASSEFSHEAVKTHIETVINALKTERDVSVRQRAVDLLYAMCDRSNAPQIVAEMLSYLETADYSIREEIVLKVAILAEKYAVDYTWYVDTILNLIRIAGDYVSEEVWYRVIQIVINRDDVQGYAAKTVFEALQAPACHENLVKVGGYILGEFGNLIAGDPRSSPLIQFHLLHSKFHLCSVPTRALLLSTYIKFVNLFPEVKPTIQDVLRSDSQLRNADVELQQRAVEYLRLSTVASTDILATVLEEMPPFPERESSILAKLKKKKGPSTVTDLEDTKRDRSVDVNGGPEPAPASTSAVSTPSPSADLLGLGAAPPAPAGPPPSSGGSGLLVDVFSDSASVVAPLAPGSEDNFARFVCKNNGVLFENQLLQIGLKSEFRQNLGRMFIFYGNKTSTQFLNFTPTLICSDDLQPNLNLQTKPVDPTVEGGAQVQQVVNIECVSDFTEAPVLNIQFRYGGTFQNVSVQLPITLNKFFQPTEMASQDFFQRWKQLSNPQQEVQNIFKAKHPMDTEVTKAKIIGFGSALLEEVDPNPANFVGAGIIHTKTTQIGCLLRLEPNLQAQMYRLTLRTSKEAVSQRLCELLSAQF
inactive: [1] 0.02 | [2] 0.031 | [3] -0.027 | [4] 0.009 | [5] 0.062 | [6] -0.018 | [7] 0.006 | [8] -0.074 | [9] -0.006 | [10] 0.035 | [11] -0.155 | [12] 0.052 | [13] -0.003 | [14] -0.013 | [15] 0.002 | [16] 0.034 | [17] -0.023 | [18] -0.016 | [19] -0.113 | [20] -0.156

BAIAP2 (UniProt Q9UQB8)
UniProt Q9UQB8, sequence (Q9UQB8 whole entry, looked up): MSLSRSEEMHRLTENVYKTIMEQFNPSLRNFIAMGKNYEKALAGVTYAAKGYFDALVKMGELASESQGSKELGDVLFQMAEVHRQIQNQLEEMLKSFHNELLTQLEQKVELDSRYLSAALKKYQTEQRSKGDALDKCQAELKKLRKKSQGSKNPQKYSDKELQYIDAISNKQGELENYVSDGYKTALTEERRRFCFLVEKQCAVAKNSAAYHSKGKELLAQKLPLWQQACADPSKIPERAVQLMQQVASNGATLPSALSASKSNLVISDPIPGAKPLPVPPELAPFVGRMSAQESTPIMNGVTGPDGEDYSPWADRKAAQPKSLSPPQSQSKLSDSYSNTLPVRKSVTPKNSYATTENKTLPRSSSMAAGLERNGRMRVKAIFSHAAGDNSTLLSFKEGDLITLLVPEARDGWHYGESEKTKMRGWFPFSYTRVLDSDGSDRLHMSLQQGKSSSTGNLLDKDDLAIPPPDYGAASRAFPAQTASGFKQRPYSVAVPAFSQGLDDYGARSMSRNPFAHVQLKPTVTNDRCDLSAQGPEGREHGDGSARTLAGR
active: [11] -0.229
inactive: [1] -0.009 | [2] 0.032 | [3] -0.061 | [4] -0.05 | [5] -0.066 | [6] -0.038 | [7] 0.03 | [8] -0.032 | [9] -0.035 | [10] 0.06 | [12] -0.083 | [13] -0.086 | [14] -0.014 | [15] 0.019 | [16] 0.082 | [17] 0.031 | [18] -0.016 | [19] 0.04 | [20] -0.034

BUB1B isoform 3 (UniProt O60566)
inactive: [1] 0.03 | [2] 0.107 | [3] -0.089 | [4] -0.142 | [5] -0.13 | [6] 0.02 | [7] 0 | [8] 0.017 | [9] -0.114 | [10] 0.012 | [11] 0 | [12] -0.135 | [13] -0.113 | [14] -0.039 | [15] 0.068 | [16] 0.124 | [17] 0.02 | [18] 0.111 | [19] 0.026 | [20] 0

AGPAT1 (UniProt Q99943)
UniProt Q99943, sequence (Q99943 whole entry, looked up): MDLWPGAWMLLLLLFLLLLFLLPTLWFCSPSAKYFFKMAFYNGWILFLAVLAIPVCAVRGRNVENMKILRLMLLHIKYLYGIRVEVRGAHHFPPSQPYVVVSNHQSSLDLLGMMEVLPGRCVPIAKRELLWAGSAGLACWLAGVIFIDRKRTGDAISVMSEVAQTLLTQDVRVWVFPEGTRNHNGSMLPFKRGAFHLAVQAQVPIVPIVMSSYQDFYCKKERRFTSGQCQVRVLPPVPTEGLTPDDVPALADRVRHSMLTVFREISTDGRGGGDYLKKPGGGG
inactive: [1] -0.036 | [2] 0.012 | [3] -0.035 | [4] 0.016 | [5] -0.033 | [6] -0.063 | [7] 0.033 | [8] -0.006 | [9] 0.027 | [10] 0.014 | [11] 0.013 | [12] -0.022 | [13] 0.018 | [14] -0.012 | [15] -0.033 | [16] -0.03 | [17] 0.088 | [18] -0.007 | [19] -0.067 | [20] -0.002

BRD8 (UniProt Q9H0E9)
UniProt Q9H0E9, sequence (Q9H0E9 whole entry, looked up): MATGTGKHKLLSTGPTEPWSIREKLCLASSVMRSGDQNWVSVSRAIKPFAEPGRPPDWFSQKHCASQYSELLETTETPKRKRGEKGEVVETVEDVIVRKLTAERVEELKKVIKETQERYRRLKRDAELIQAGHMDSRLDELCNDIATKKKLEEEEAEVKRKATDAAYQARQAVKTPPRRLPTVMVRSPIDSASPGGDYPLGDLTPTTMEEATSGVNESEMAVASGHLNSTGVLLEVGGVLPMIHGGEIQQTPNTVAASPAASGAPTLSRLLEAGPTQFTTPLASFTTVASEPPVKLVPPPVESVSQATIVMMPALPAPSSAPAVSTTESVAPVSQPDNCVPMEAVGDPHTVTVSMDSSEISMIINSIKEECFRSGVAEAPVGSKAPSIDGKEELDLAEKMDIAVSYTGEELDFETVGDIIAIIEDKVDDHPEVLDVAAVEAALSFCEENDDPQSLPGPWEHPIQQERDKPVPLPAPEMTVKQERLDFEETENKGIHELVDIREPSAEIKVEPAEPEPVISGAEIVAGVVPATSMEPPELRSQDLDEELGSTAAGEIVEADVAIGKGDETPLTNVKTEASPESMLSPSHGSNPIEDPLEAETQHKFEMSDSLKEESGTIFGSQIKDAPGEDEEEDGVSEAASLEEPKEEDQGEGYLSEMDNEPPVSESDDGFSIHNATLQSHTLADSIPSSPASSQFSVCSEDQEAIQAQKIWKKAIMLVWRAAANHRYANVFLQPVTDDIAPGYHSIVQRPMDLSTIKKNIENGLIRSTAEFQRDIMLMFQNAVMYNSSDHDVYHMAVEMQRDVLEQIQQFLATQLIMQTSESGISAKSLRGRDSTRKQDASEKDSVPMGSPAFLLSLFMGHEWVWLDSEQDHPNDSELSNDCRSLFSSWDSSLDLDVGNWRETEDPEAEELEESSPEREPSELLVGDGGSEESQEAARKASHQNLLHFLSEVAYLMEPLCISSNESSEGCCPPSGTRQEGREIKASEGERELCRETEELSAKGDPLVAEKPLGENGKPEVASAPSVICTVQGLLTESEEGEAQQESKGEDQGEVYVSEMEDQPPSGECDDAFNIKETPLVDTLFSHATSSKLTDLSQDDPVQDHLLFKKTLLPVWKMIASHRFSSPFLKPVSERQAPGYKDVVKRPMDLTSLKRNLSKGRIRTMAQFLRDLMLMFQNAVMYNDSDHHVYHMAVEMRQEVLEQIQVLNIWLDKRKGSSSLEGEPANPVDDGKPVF
inactive: [1] -0.032 | [2] -0.072 | [3] -0.01 | [4] -0.055 | [5] 0.057 | [6] -0.019 | [7] 0.018 | [8] -0.028 | [9] 0.054 | [10] 0.011 | [11] 0.008 | [12] -0.107 | [13] 0.038 | [14] -0.014 | [15] -0.041 | [16] -0.125 | [17] -0.12 | [18] 0.038 | [19] 0.022 | [20] -0.059

BCL9L (UniProt Q86UU0)
UniProt Q86UU0, sequence (Q86UU0 whole entry, looked up): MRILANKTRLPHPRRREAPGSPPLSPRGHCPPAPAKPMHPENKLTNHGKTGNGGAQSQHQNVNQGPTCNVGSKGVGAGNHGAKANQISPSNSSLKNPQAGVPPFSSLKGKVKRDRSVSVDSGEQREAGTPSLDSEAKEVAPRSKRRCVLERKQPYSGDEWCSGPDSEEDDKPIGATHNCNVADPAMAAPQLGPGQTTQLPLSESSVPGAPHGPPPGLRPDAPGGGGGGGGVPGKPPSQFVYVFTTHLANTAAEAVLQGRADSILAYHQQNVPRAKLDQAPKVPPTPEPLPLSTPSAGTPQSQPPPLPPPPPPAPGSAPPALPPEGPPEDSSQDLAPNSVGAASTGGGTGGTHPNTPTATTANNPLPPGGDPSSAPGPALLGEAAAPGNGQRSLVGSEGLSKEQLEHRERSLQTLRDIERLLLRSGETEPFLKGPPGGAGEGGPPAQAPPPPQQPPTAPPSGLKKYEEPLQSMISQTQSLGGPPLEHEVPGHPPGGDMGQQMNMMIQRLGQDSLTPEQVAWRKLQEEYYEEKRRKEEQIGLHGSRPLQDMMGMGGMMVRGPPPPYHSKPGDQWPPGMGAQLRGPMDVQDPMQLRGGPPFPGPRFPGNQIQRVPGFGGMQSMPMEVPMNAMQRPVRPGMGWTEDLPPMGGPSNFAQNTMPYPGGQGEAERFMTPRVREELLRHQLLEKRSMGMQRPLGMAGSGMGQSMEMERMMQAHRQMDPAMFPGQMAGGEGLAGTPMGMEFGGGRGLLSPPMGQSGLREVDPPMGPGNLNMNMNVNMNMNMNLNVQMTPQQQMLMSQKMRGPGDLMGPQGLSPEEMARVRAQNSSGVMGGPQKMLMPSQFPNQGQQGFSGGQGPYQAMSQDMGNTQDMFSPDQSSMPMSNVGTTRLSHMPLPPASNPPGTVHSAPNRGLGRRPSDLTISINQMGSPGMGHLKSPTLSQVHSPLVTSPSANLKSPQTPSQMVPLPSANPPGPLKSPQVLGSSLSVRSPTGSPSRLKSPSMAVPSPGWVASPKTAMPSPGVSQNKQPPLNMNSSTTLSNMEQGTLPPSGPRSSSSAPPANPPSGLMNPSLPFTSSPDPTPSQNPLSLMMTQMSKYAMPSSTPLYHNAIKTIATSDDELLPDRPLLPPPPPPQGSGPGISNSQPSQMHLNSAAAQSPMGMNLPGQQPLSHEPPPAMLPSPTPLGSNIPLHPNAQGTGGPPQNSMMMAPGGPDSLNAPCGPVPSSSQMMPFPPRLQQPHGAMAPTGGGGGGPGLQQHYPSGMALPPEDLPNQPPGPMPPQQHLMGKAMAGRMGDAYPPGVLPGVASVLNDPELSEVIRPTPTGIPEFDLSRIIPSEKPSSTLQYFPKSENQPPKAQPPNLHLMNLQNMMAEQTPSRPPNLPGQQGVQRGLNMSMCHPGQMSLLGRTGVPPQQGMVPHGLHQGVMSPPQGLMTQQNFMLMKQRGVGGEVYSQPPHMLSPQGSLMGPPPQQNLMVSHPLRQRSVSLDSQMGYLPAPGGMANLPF
active: [20] 0.241
inactive: [1] 0.043 | [2] 0 | [3] -0.046 | [4] -0.064 | [5] 0.018 | [6] 0.053 | [7] -0.013 | [8] -0.031 | [9] 0.014 | [10] 0.026 | [11] 0.037 | [12] -0.009 | [13] 0.03 | [14] 0.021 | [15] -0.002 | [16] 0.012 | [17] 0.017 | [18] -0.038 | [19] -0.045

BID isoform 2 (UniProt P55957)
inactive: [1] -0.035 | [2] -0.071 | [3] 0.019 | [4] -0.006 | [5] 0.018 | [6] 0.005 | [7] 0.038 | [8] 0.007 | [9] -0.079 | [10] 0.044 | [11] 0.032 | [12] 0.019 | [13] -0.037 | [14] 0.052 | [15] -0.018 | [16] -0.039 | [17] 0.006 | [18] -0.008 | [19] 0.042 | [20] 0.005

ATP6V0A1 (UniProt Q93050)
inactive: [1] -0.078

ATP1B3 (UniProt P54709)
inactive: [1] 0 | [2] -0.039 | [3] 0.06 | [4] -0.003 | [5] 0.027 | [6] 0.021 | [7] 0 | [8] -0.02 | [9] 0.065 | [10] 0.043 | [11] -0.065 | [12] -0.011 | [13] 0.066 | [14] 0.004 | [15] -0.041 | [16] -0.007 | [17] 0.037 | [18] 0.002 | [19] -0.057 | [20] -0.088

BAD (UniProt Q92934)
UniProt Q92934, sequence (Q92934 whole entry, looked up): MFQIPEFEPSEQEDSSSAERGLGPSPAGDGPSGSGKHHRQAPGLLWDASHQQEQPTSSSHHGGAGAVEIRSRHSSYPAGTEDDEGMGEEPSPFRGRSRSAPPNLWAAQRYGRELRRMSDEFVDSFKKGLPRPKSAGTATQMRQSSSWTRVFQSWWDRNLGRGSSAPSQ
inactive: [1] -0.151 | [2] -0.046 | [3] 0.034 | [4] 0.009 | [5] 0.092 | [6] -0.069 | [7] 0.077 | [8] 0.076 | [9] -0.005 | [10] -0.046 | [11] -0.243 | [12] 0.033 | [13] 0.101 | [14] -0.018 | [15] -0.122 | [16] 0.011 | [17] -0.064 | [18] -0.071 | [19] 0.131 | [20] -0.072

ATP5IF1 (UniProt Q9UII2)
inactive: [1] -0.039 | [2] -0.101 | [3] -0.038 | [4] 0.005 | [5] 0.055 | [6] -0.042 | [7] -0.002 | [8] 0.094 | [9] 0.059 | [10] 0.033 | [11] -0.039 | [12] -0.01 | [13] -0.02 | [14] 0.086 | [15] -0.021 | [16] -0.07 | [17] -0.124 | [18] -0.044 | [19] -0.092 | [20] 0.092

AKR1C2 (UniProt P52895)
UniProt P52895, sequence (P52895 whole entry, looked up): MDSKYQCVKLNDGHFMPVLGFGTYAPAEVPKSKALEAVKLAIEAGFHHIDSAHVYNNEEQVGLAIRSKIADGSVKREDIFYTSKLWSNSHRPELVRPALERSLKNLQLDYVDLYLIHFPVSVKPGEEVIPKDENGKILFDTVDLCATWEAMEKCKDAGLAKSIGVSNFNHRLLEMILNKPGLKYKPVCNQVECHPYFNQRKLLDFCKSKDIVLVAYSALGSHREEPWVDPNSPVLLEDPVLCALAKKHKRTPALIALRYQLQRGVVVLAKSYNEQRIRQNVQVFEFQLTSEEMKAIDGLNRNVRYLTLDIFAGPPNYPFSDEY
inactive: [1] 0.103 | [2] -0.111 | [3] 0.029 | [4] -0.057 | [5] -0.012 | [6] 0.028 | [7] -0.07 | [8] 0.223 | [9] 0.271 | [10] -0.06 | [11] 0.133 | [12] -0.092 | [13] 0.206 | [14] -0.006 | [15] -0.129 | [16] 0.012 | [17] 0.018 | [18] 0.257 | [19] 0.079 | [20] -0.076
